High-throughput results (PubChem BioAssay)
Rows were chosen to be rich in hits. Some 3.8% of all compounds tested hit in one or more screens of this group.
ATXN2 expr inh – ATXN2 expression inhibition; HEK-293 ATXN2-luciferase reporter, luminescence, 24 h; Potency, µM (highest dose often 57 µM), actives largely listed as inhibitors; hit rate 0.72% among 360,000; further: nearly all actives have a fitted effect of over 55% in size
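ATXN2-luciferase reporter cells (luciferase flanked by upstream and downstream ATXN2 gene portions) were treated 24 h at 37 °C with compounds at up to 57 uM. SteadyGlo luminescence gave expression; GF-AFC fluorescence gave viability.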
HepG2 viability – HepG2 cytotoxicity, counter-screen for TGF-b inhibitors | HepG2 CAGA-GFP viability, ATP luminescence, 18 h | Potency, µM (highest dose often 46.1 µM), usual class: cytotoxic | hit rate 0.76% among 410,000
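CellTiter-Glo luminescence gave cytotoxicity after 18 hours at 37 degrees C. The cells were HepG2 CAGA-GFP in 1% FBS DMEM, stimulated with 500 pg/mL TGF-beta after compound addition. %Activity was normalised to no-cell wells (complete cell-killing) and DMSO (no toxicity), and curves were fitted and classified.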
A549 tox – kills or reduces viability of A549 cells in Nrf2 counter-screen. A549 ARE-Fluc cells, CellTiter-Fluor viability, 18-24 h. Potency, µM (titrated, usually from 46 µM), most hits filed as inhibitors. hit rate 0.16% among 390,000
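A549 ARE-Fluc cells in 5% FBS OPTI-MEM, 5000 cells/well, rested 2 h then exposed to compounds in concentration-response for 18-24 h at 37 °C. Viability by CellTiter-Fluor fluorescence (Ex 405/Em 525) after 30 min; luciferase luminescence (BugLite, 15 min, RT) read afterwards.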
TGFb SMAD3 inh – TGF-b pathway inhibition. HepG2 CAGA-GFP TGF-b/SMAD3 reporter, GFP fluorescence, 18 h; TGF-beta stimulated, 500 pg/mL final. Potency, µM (doses to about 46.1 µM), usual class: inhibitors. hit rate 1.2% among 410,000; further: nearly all actives have a fitted effect of over 65% in size
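Inhibition was scored as loss of TGF-beta-induced (500 pg/mL final, 18 hours, 37 degrees C) GFP in HEPG2 cells carrying a CAGA-GFP reporter, in DMEM with 1% FBS. Well GFP was summed per cell; Activity was normalised to unstimulated and stimulated DMSO wells, then concentration-response fitting.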
Nrf2 block – inhibitors of Nrf2 signaling. A549 ARE-Fluc reporter, luciferase luminescence, 18-24 h. Potency, µM (top dose mostly 46 µM), hits mostly inhibitors. hit rate 2.1% among 360,000; further: nearly all actives have a fitted effect of over 60% in size
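A549 ARE_Fluc cells, 5000/well, 5% FBS OPTI-MEM; compounds in dose-response, 18-24 h at 37 °C/5% CO2; CellTiter-Fluor viability read (Ex 405/Em 525), then BugLite luciferase luminescence = Nrf2 activity.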
ATXN viability – reduces viability in counter-screen for ATXN expression inhibitors | S2 cells (HEK-293 line with an ATXN2-luciferase reporter) viability, CellTiter-Fluor protease fluorescence, 24 h | Potency, µM (top dose mostly 56.7 µM), most hits filed as cytotoxic | hit rate 0.49% among 400,000; further: nearly all actives have a fitted effect of over 40% in size
Of the large screens only hits and unclear results are named; the others gave an inactive call. The call rests on the fitted dose curve; in most records, active means well fitted curve in the direction sought with a large enough effect; inconclusive means small, poorly fitted or top-dose-only effect, or another doubt; inactive means no such curve, though single readings can be large; an effect the other way counts as inactive or inconclusive.

CCOC(=O)N1CCN(C(=O)c2ccc(Oc3ccc([N+](=O)[O-])cc3)cc2)CC1	ATXN2 expr inh inconclusive, Nrf2 block 26µM
CC(C)(O)C#Cc1ccc(CN2CCC(n3nccc3NC(=O)C3CC3)CC2)cc1	none
CN(C1=NC(=O)C(CC(=O)Nc2ccc(Br)cc2)S1)c1ccc(O)cc1 (stereo unspecified)	TGFb SMAD3 inh inconclusive, Nrf2 block 23µM, ATXN viability inconclusive
CC1(C)N=C(SCC(=O)Nc2ccc(Cl)cc2)C(c2ccccc2)=N1	TGFb SMAD3 inh inconclusive
CCOc1nc2c(c(=O)n(C)c(=O)n2C)n1Cc1ccccc1Cl	Nrf2 block 18µM, ATXN viability inconclusive
Cc1ccc(NC2=C/C(=N/S(=O)(=O)c3cccs3)c3ccccc3C2=O)cc1C	none
COc1ccc(S(=O)(=O)N2CCCCC2)cc1NC(=O)CNc1ccccc1C(C)=O	Nrf2 block inconclusive
CCC(=O)N(C)C[C@H]1Oc2cc(-c3ccccc3F)ccc2S(=O)(=O)N([C@H](C)CO)C[C@H]1C	ATXN viability inconclusive (no result: A549 tox, Nrf2 block)
CCOC(=O)c1c(Nc2cccc(C)c2)nnc(-c2ccccc2)c1-c1ccccc1	ATXN2 expr inh inconclusive, TGFb SMAD3 inh inconclusive, Nrf2 block 18µM
COc1ccccc1C(=O)OCc1cc(=O)n2c(C)csc2n1	Nrf2 block inconclusive
COc1ccc2c(c1)CCc1cnc(-n3ncc(C(=O)N(C)CC4CCCN(C)C4)c3C)nc1-2 (stereo unspecified)	none (no result: ATXN2 expr inh, HepG2 viability, A549 tox, TGFb SMAD3 inh, Nrf2 block)
COCCNc1nc(NCC2CCCCC2)c2sc(-c3ccccc3)cc2n1	ATXN2 expr inh 35.5µM, TGFb SMAD3 inh inconclusive, ATXN viability 17.8µM (no result: A549 tox, Nrf2 block)
CCn1c(SCC(=O)N/N=C/C=C\c2ccccc2[N+](=O)[O-])nnc1-c1ccccc1	Nrf2 block 16.4µM
Cc1ccc(C)c(C(=O)Cn2ncc(Cl)c(Cl)c2=O)c1	ATXN2 expr inh inconclusive, TGFb SMAD3 inh inconclusive, ATXN viability 17.8µM
Cc1cc(NS(=O)(=O)c2ccc3nc(-c4ccccc4)[nH]c3c2)ccc1Br	ATXN2 expr inh inconclusive, TGFb SMAD3 inh inconclusive, ATXN viability inconclusive
CCNC(=O)c1cccc(NC(=O)c2cc(C3CC3)nc3c2cnn3C(C)C)c1	Nrf2 block 18µM
O=C(N/N=C/c1ccc(-c2cccc(C(F)(F)F)c2)o1)c1ccccc1Br	A549 tox inconclusive, TGFb SMAD3 inh 20µM, Nrf2 block inconclusive, ATXN viability inconclusive
C[C@@]12C(C[C@H](O)[C@@]34C[C@@H](CCC13)[C@@H](CO)C4=O)[C@](C)(C(=O)O)CC[C@@H]2O (stereo partly specified)	none (no result: A549 tox, Nrf2 block)
CC(C)CC(N)c1csc(NC(=O)c2cc(C(C)(C)C)nn2Cc2ccccc2)n1 (stereo unspecified)	ATXN2 expr inh inconclusive, HepG2 viability 11.2µM, TGFb SMAD3 inh inconclusive (no result: A549 tox, Nrf2 block, ATXN viability)
Cn1c(N)c(C(C[N+](=O)[O-])c2c(F)cccc2Cl)c(=O)n(C)c1=O (stereo unspecified)	none
Cc1ccc(CNC(=O)COc2ccc(S(=O)(=O)N3CCCC3)cc2)cc1	none
CCN(CC)CCOC(=O)c1ccc(NC(=O)c2cc3cccc(OC)c3oc2=O)cc1	none (no result: Nrf2 block)
CCOC(=O)c1cnc(SCC(=O)Nc2sc(C)c(C)c2C#N)nc1N	ATXN2 expr inh inconclusive, A549 tox inconclusive, Nrf2 block 9.2µM, ATXN viability inconclusive
O=C(CNS(=O)(=O)c1ccc([N+](=O)[O-])cc1)N/N=C/c1ccc(O)cc1O	ATXN2 expr inh 24µM
CC(C)(C)c1cc(CCC(=O)Nc2ccncc2)cc(C(C)(C)C)c1O	ATXN viability inconclusive
O=C(COc1ccccc1)NCCc1csc(-c2ccc(Cl)cc2)n1	TGFb SMAD3 inh 11µM (no result: Nrf2 block)
O=C(CC1C(=O)NCCN1Cc1ccc(-c2ccccc2)cc1)NCC1CC1 (stereo unspecified)	A549 tox inconclusive, Nrf2 block 23.1µM
Cc1ccccc1-c1nc(CN2CCC(C(=O)NC(C)C)CC2)c(C)o1	none
O=C(CCCOc1ccccc1)Nc1nc2ccccc2[nH]1	TGFb SMAD3 inh inconclusive
CCOc1ccccc1-n1c(CN2CCN(C(=O)c3ccco3)CC2)nc2ccccc2c1=O	Nrf2 block 16µM
Cc1ccc(OCC(=O)N2CCN(c3nnc(-c4ccc(C)cc4)c4ccccc34)CC2)cc1	ATXN2 expr inh 28.2µM, A549 tox inconclusive, TGFb SMAD3 inh inconclusive, Nrf2 block 18.4µM, ATXN viability inconclusive
O=S(=O)(CCSc1ccccn1)c1nc2ccccc2s1	ATXN2 expr inh inconclusive, HepG2 viability 10µM, TGFb SMAD3 inh 8.9µM (no result: ATXN viability)
CCNC(=O)C1(C)CCN(C(=O)c2cccs2)C1 (stereo unspecified)	none (no result: A549 tox, Nrf2 block)
CCn1c(N2CCN(C(=S)Nc3ccc(OC)cc3)CC2)nc2ccccc21	Nrf2 block 16µM, ATXN viability inconclusive (no result: ATXN2 expr inh)
Nc1nn(-c2ccccc2)c(N)c1N=Nc1ccc2c(c1)OCO2	A549 tox 14.6µM, ATXN viability inconclusive
Fc1cc(Br)ccc1Nc1c2c(nc3nc(-c4cccs4)nn13)CCCC2	A549 tox inconclusive, TGFb SMAD3 inh 10µM (no result: Nrf2 block)
CCn1c2ccc(F)cc2c2nnc(SCCN3CCCCC3)nc21	TGFb SMAD3 inh inconclusive
CNC(=S)N(CCc1c(C)[nH]c2ccccc12)Cc1cccnc1	none
Cc1ccc(N2CCN(S(=O)(=O)c3ccc4oc(=O)c5ncn(C)c5c4c3)CC2)c(C)c1	Nrf2 block inconclusive (no result: ATXN2 expr inh, ATXN viability)
O=C(NCc1cccs1)c1ccc(CSc2nc3ccncc3n2Cc2ccccc2F)cc1	TGFb SMAD3 inh 8.9µM
